Measured values published in PubChem BioAssay.
A number with no mark means an inactive call. For some assays here: Measured potencies and affinities stand elsewhere. Calls of active or inactive are those of the source. Unless noted, how the calls were made is not given here.

Experiments:
[1] = antimalarial activity against Dd2 strain (AID 2302;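 active means growth inhibition above 50% at the single 2 µM test dose, taken to imply half-maximal potency below 2 µM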;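 further: 0% = DMSO untreated growth and 100% = chloroquine plus artemisinin killed control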); details: P. falciparum Dd2 in RBCs, LDH growth readout, 72 h; at 2 µM; stronger effect = higher value
[2] = human hepatoma cell viability loss – ATP luminescence, cytotoxicity control for P. falciparum antimalarial project, primary screen (AID 2303;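 active means inhibition above 50%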;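 further: 0% = DMSO wells and 100% = digitonin-killed cells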); details: HepG2 viability, 24-48 h, at 10 µM, stronger effect = higher value
[3] = molecular target: L-lactate dehydrogenase (Plasmodium falciparum (isolate CDC / Honduras)) (UniProt Q27743); assay: PfLDH activity inhibition – cell lysate, 3D7 strain, counter-screen for P. falciparum growth inhibition project (AID 2304);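 further: 0% = vehicle and 100% = reference inhibitor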; details: P. falciparum 3D7 crude extract, LDH APAD/NBT absorbance; at 2 µM; stronger effect = higher value
Chain of L-lactate dehydrogenase (Plasmodium falciparum (isolate CDC / Honduras)) (Q27743 whole entry, looked up): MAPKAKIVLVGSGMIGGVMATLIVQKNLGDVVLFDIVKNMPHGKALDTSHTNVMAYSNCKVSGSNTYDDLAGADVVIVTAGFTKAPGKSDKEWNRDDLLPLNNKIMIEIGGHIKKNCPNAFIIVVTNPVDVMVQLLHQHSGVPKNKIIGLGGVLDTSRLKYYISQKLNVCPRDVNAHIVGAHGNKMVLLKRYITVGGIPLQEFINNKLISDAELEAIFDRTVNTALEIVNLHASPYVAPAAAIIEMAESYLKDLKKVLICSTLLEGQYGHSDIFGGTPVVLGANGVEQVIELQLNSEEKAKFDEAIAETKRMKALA

[4] = inhibition of 3D7 malaria parasite growth – strain 3D7 (AID 2306);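 further: 0% = DMSO wells and 100% = chloroquine plus artemisinin control wells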; details: P. falciparum 3D7 erythrocytic growth, LDH absorbance, 72 h; at 2 µM; stronger effect = higher value
[5] = molecular target: Calcium-dependent protein kinase 1 (Plasmodium falciparum (isolate 3D7)) (UniProt P62344); assay: PfCDPK1 kinase inhibitors, biochemical, TCAMS library (AID 1159585; cut-off not given, nearly all actives have IC50 up to about 0.98 µM;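 further: inhibitors leave more ATP so luminescence rises with inhibition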); details: recombinant PfCDPK1, Kinase-Glo ATP depletion luminescence
Chain of Calcium-dependent protein kinase 1 (Plasmodium falciparum (isolate 3D7)) (P62344 whole entry, looked up): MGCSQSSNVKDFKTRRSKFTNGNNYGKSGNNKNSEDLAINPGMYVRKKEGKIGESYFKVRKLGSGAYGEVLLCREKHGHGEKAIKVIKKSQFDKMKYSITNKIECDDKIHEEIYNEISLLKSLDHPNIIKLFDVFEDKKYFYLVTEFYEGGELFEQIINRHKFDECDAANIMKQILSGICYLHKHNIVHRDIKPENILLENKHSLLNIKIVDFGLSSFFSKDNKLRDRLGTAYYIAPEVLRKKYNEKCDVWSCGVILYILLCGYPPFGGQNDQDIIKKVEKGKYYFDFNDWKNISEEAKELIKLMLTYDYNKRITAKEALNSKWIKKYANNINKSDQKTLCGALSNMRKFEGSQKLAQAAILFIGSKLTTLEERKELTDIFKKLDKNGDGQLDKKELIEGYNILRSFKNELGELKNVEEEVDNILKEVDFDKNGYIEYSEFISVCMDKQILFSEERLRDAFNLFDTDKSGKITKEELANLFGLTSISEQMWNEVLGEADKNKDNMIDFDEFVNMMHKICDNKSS

[6] = molecular target: Plasmodium falciparum protein kinase 6 (PK6, PF3D7_1337100) (UniProt Q8IDW1); assay: PfPK6 kinase inhibitors, biochemical, TCAMS library (AID 1159586); details: recombinant PfPK6, Kinase-Glo ATP depletion luminescence
Chain of Plasmodium falciparum protein kinase 6 (PK6, PF3D7_1337100) (Q8IDW1 1-305): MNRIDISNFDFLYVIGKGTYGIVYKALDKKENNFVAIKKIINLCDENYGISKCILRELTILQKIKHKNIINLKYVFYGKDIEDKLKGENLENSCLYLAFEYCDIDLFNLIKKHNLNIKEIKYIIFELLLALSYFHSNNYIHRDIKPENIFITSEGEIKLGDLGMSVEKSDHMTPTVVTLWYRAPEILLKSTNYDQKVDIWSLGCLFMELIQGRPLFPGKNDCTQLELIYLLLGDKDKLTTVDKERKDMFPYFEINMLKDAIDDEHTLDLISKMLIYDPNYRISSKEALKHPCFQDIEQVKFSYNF

[7] = molecular target: Protein kinase 7 (PK7), Plasmodium falciparum 3D7 (PF3D7_0213400) (UniProt Q7YTF7); assay: inhibition of Plasmodium PK7 catalytic activity – biochemical, TCAMS antimalarial set, Kinase-Glo luminescence (AID 1159587); details: recombinant PfPK7, Kinase-Glo ATP depletion luminescence
Chain of Protein kinase 7 (PK7), Plasmodium falciparum 3D7 (PF3D7_0213400) (Q7YTF7 1-343): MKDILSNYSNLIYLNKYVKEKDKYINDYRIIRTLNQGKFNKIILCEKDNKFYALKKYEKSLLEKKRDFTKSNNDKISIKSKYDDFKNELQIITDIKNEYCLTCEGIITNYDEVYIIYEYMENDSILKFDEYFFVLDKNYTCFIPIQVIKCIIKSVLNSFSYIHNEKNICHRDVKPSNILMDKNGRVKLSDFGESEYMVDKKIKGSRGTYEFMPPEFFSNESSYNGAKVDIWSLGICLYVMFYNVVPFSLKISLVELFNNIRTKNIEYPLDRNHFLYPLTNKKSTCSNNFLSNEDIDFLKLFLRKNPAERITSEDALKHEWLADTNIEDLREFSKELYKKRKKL

[8] = molecular target: Calcium-dependent protein kinase 4 (Plasmodium falciparum (isolate 3D7)) (UniProt Q8IBS5); assay: PfCDPK4 kinase inhibitors, biochemical, TCAMS library (AID 1159588; cut-off not given, nearly all actives have IC50 up to about 0.91 µM); details: recombinant PfCDPK4, Kinase-Glo ATP depletion luminescence
Chain of Calcium-dependent protein kinase 4 (Plasmodium falciparum (isolate 3D7)) (Q8IBS5 whole entry, looked up): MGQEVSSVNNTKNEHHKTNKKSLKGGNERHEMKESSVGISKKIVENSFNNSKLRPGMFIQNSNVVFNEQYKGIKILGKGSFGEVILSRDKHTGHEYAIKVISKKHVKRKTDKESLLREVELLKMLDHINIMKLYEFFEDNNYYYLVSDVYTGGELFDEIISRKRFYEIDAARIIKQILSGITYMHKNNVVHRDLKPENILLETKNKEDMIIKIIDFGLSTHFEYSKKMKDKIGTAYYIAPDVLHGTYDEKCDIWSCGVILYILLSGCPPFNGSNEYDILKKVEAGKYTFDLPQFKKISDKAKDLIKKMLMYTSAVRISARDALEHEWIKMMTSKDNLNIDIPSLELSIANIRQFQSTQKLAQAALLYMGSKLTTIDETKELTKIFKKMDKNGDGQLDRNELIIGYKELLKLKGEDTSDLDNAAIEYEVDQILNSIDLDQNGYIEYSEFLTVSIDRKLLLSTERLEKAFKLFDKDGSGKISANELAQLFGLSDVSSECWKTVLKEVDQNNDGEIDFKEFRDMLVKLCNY

Row | SMILES | growth inhibition [1] | inhibition [2] | inhibition [3] [%] | growth inhibition [4] | outcome [5] | outcome [6] | outcome [7] | outcome [8]
1 | O=C(NCc1ccccc1)Nc1ccc(-c2ccc(-c3nc4ccc(C(F)(F)F)cc4[nH]3)cc2)cc1 | 23% | 40% | 4 | 99% (active) | inactive | inactive | inactive | inactive
2 | N#Cc1ccc(CN2CCC(NC(=O)c3ccc(-c4nnc(-c5cccc6ccccc56)o4)cc3)CC2)cc1 | 14% | 37% | -2 | 98% (active) | inactive | inactive | inactive | inactive
3 | CC(=O)NCCNCc1cccc(C(=O)NCc2cccc(C(F)(F)F)c2)c1 | -2% | 1% | 1 | 95% (active) | inactive | inactive | inactive | inactive
4 | N#Cc1ccc(-c2ccc3nc(N4CCCN(C5CCC5)CC4)ccc3c2)cc1 | 14% | 36% | -2 | 96% (active) | inactive | inactive | inactive | inactive
5 | COc1cc(OCCCN(C)Cc2ccc(OC)c(OC)c2)ccc1NC(=O)c1cccc2c(=O)c3cccc(F)c3[nH]c12 | 62% (active) | 10% | -5 | 94% (active) | inactive | inactive | inactive | inactive
6 | COCCN1CCC(C(=O)NCC(C)(C)c2nc(-c3ccc(Br)c(O)c3)c(-c3ccncc3)[nH]2)CC1 | 6% | -12% | 3 | 99% (active) | inactive | inactive | inactive | inactive
7 | COc1cccc(C(=O)OC2=C3CCC(=O)C3(C)CCC2=O)c1 (stereo not given) | 9% | 37% | 2 | 93% (active) | inactive | inactive | inactive | inactive
8 | CCOCCCn1c(=N)c(C(=O)NCc2ccc(OC)cc2)cc2c(=O)n3cccc(C)c3nc21 | 46% | 24% | 2 | 99% (active) | inactive | inactive | inactive | inactive
9 | CC(C)[C@H](NC(=O)c1ccc(O)c(-c2ccc(Cl)c(Cl)c2)c1)C(=O)NCCN(C)C | 1% | -4% | -3 | 92% (active) | inactive | inactive | inactive | inactive
10 | NC(=O)c1cc(-c2ccccc2)cc2c(C3CCC(NCc4ccccc4)C3)c[nH]c12 (stereo not given) | 30% | 99% (active) | -7 | 95% (active) | inactive | inactive | inactive | inactive
11 | COc1ccc(C(=O)N2CCC(C(=O)NC(C)c3ccc(-n4ccnc4)cc3)CC2)c2ccccc12 (stereo not given) | 79% (active) | 12% | -4 | 83% (active) | inactive | inactive | inactive | inactive
12 | Cc1noc(C)c1-c1cccc(C(=O)NC2CCN(CCNC(=O)C(c3ccccc3)c3ccccc3)CC2)c1 | 74% (active) | 27% | 5 | 85% (active) | inactive | inactive | inactive | inactive
13 | Cc1cc(Cl)c(Cl)cc1NC(=O)Nc1cccc(C(F)(F)F)c1 | 99% (active) | 1% | -1 | 93% (active) | inactive | inactive | inactive | inactive
14 | CCc1cn2c3c(cc(C(=O)N[C@@H](Cc4cc(F)cc(F)c4)[C@H](O)CNC4CCCCC4)cc13)N(C)S(=O)(=O)CC2 | 99% (active) | 9% | -6 | 100% (active) | inactive | inactive | inactive | inactive
15 | O=c1cc(NCCCNC2CCCc3c2ccc2ccccc32)[nH]c2ccccc12 (stereo not given) | 30% | -1% | -2 | 94% (active) | inactive | inactive | inactive | inactive
16 | c1ccc(COc2ccccc2COc2ccccc2-c2ccc3cccnc3n2)cc1 | 95% (active) | -6% | 5 | 87% (active) | inactive | inactive | inactive | inactive
17 | CC[C@H]1CN(CCCC(=O)c2ccccc2)CC[C@H]1CCCc1ccnc2ccc(OC(=O)c3ccccc3)cc12 | 68% (active) | 28% | 1 | 83% (active) | inactive | inactive | inactive | inactive
18 | CC(C)C[C@H](NC(=O)c1cc2ccccc2s1)C(=O)N[C@H]1CCN(Cc2ccc(OC3CCN(C)C3)c(Cl)c2)C1 (stereo not given in full) | 65% (active) | 68% (active) | 2 | 97% (active) | inactive | inactive | inactive | inactive
19 | CC(CCCCOCCc1ccccc1)NCC(O)c1cc(Cl)c(N)c(Cl)c1 (stereo not given) | 95% (active) | -5% | -1 | 96% (active) | inactive | inactive | inactive | inactive
20 | COc1cccc(CNC[C@@H](O)[C@H](Cc2ccccc2)NC(=O)c2cc3c4c(c2)c(C(C)C)cn4CCS(=O)(=O)N3C)c1 | 98% (active) | 21% | -6 | 98% (active) | inactive | inactive | inactive | inactive

Row | SMILES | growth inhibition [1] | inhibition [2] | inhibition [3] [%] | growth inhibition [4] | outcome [5] | outcome [6] | outcome [7] | outcome [8]
21 | COc1cc(Nc2ccnc3ccc(C(F)(F)F)cc23)ccc1OCCCc1ccccc1 | 51% (active) | 11% | -10 | 99% (active) | inactive | inactive | inactive | inactive
22 | Cc1cc(O)c(CNC2CCCCC2)cc1C | 95% (active) | 6% | -2 | 95% (active) | inactive | inactive | inactive | inactive
23 | Cc1ccc(OCCCON2C(N)=NC(N)=NC2(C)C)cc1C | 94% (active) | 57% (active) | 0 | 96% (active) | inactive | inactive | inactive | inactive
24 | NCC1CCCN1Cc1ccc(-c2ccc(-c3nc4ccc(F)cc4[nH]3)cc2)cc1 (stereo not given) | 100% (active) | 31% | -3 | 102% (active) | inactive | inactive | inactive | inactive
25 | CC(C)[C@H](NCC(=O)c1ccccc1)C(=O)O | 0% | 6% | -3 | 99% (active) | inactive | inactive | inactive | inactive
26 | CCCc1ccc(NC(=O)c2ccc(CN3CCCN(CC4CCCCC4)CC3)cc2)cc1 | 41% | 49% | -7 | 95% (active) | inactive | inactive | inactive | inactive
27 | CCc1c(C)nc(-n2nc(C)cc2NC(=O)CC(c2ccccc2)c2ccccc2)[nH]c1=O | 98% (active) | 41% | -3 | 97% (active) | inactive | inactive | inactive | inactive
28 | O=C(/C=C/c1ccc(Cl)c(Cl)c1)NCCCCCN1CCCC(CNC(=O)Nc2ccc(C(F)(F)F)cc2)C1 (stereo not given) | 7% | 27% | -9 | 100% (active) | inactive | inactive | inactive | inactive
29 | Clc1cc(Cl)cc(Nc2ccnc(Nc3cc(Cl)cc(Cl)c3)n2)c1 | 73% (active) | 11% | -1 | 99% (active) | inactive | inactive | inactive | inactive
30 | CCOc1cc(C(=O)NC2CC(C)(C)NC(C)(C)C2)ccc1-c1cc2cc(Cl)c(Cl)cc2[nH]1 | 46% | 37% | -1 | 101% (active) | inactive | inactive | inactive | inactive
31 | COc1ccc(Cl)cc1-c1nc(C(=O)NCCN2CCCCC2)c(C)s1 | 10% | 16% | -7 | 97% (active) | inactive | inactive | inactive | inactive
32 | CN(N=Cc1ccccc1)C(N)=NCCCC#Cc1cccc(CN2CCCC2)c1 | 3% | 16% | -2 | 89% (active) | inactive | inactive | inactive | inactive
33 | Cc1ccc(C(C)C)c(Oc2ccc3nc(N)nc(N)c3c2)c1 | 33% | 61% (active) | 2 | 96% (active) | inactive | inactive | inactive | inactive
34 | Cc1ccccc1C1CCN(C2CCC(NC(=O)c3cc4cc(C(C)C)ccc4[nH]3)CC2)CC1 (stereo not given) | 100% (active) | 100% (active) | -3 | 99% (active) | inactive | inactive | inactive | inactive
35 | Cc1cc2c(cc1C(F)(F)F)N(C(=O)Nc1cc(OCCN(C(C)C)C(C)C)cc(C(F)(F)F)c1)CC2 | 86% (active) | 42% | -2 | 100% (active) | inactive | inactive | inactive | inactive
36 | CN(C)CCN(Cc1ccc(-c2ccc(CNCCc3ccccc3)cc2)nc1)C(=O)CCC1CCCC1 | 89% (active) | 98% (active) | -3 | 96% (active) | inactive | inactive | inactive | inactive
37 | CCn1cnc2c(N3CCCC3=O)cc(C(=O)N[C@@H](Cc3ccccc3)[C@H](O)CNC3CCCCC3)cc21 | 94% (active) | -2% | -5 | 98% (active) | inactive | inactive | inactive | inactive
38 | O=C(/C=C/c1ccc(Cl)c(Cl)c1)NCCCCCN1CCC(NC(=O)c2cc(Cl)ccc2F)CC1 | 32% | 48% | 4 | 92% (active) | inactive | inactive | inactive | inactive
39 | CC1CCc2c(C(=O)Nc3c(F)cc(F)cc3Br)csc2C1 (stereo not given) | 59% (active) | -1% | 3 | 96% (active) | inactive | inactive | inactive | inactive
40 | Cc1noc(C)c1-c1ccc2c(Nc3ccccc3C(C)(C)C)c(C(=O)NCc3cccc4ccccc34)cnc2c1 | 64% (active) | 4% | -2 | 96% (active) | inactive | inactive | inactive | inactive
